Several values for one entry are separate records, joined by “and”; a condition that tells them apart may be missing. Identical values can stand only once. Inconclusive results are not listed. A call without a number means that no potency is given here. Where a structure was tested more than once in an assay, its records may differ in their call. Activity calls are given as the source filed them. Unless noted, calls come from the whole dose curve.
Molecular target: Androgen receptor (Homo sapiens) (UniProt P10275)
Assay: qHTS assay to identify small molecule agonists of the androgen receptor (AR) signaling pathway in the presence of an antagonist (AID 1259381); note: nearly all actives have a fitted effect of over 15% in size
Conditions: MDA-kb2 MMTV-luciferase, AR agonist + nilutamide, 16 h; series mostly up to 92.4 µM
In short: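 Here, 15-concentration compound series were pin-transferred onto MDA-kb2 MMTV-luciferase cells already dosed with nilutamide (3.0uM final). After 16hr at 37C, ONE-Glo was added and luminescence read 30min later at room temperature.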

Sequence of Androgen receptor (Homo sapiens) (P10275 whole entry, looked up): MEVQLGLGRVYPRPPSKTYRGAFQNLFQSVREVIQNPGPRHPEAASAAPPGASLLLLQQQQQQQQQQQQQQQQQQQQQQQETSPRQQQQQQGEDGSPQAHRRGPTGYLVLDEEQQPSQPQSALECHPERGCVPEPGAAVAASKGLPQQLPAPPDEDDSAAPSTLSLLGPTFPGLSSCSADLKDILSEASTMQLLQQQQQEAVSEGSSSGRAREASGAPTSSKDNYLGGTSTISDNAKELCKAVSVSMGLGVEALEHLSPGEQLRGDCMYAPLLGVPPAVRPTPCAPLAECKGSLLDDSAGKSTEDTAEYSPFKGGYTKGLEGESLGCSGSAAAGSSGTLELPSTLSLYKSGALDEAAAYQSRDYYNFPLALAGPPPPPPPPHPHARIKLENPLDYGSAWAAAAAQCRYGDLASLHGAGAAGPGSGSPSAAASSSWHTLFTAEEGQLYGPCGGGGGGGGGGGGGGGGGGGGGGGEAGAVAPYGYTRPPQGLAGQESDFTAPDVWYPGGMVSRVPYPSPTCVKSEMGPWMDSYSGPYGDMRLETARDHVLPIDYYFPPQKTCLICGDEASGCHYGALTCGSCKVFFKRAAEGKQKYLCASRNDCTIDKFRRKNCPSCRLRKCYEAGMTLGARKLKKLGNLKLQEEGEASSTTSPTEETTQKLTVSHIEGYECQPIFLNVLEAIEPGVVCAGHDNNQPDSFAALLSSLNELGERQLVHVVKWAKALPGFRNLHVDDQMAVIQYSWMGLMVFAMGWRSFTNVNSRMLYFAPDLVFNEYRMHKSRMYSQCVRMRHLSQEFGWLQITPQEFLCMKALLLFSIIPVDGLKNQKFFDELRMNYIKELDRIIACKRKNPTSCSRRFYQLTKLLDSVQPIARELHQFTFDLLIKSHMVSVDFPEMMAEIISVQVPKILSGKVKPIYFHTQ

Row | Structure (SMILES) | Potency
1 | CCc1ccc(C(c2ccc(CC)cc2)C(Cl)Cl)cc1 | inactive
2 | CCCCCCCCCCCCCC[P+](CCCC)(CCCC)CCCC | inactive
3 | CCCC(=O)c1ccccc1 | inactive
4 | CCC(C)(Oc1ccc(C2(c3ccc(OC(C)(CC)C(=O)O)cc3)CCCCC2)cc1)C(=O)O (stereo unspecified) | inactive
5 | CC1=CC(=O)c2ccccc2C1=O | inactive
6 | COc1cc(C(=S)N2CCOCC2)ccc1O | inactive
7 | Cc1ccc(-c2cc(C(F)(F)F)nn2-c2ccc(S(N)(=O)=O)cc2)cc1 | inactive
8 | Cc1c(O)cccc1C(=O)N[C@@H](CSc1ccccc1)[C@H](O)CN1C[C@H]2CCCC[C@H]2C[C@H]1C(=O)NC(C)(C)C | inactive
9 | CCCCCCCCCCCCc1ccccc1O | inactive

System: not listed separately
Assay: qHTS assay to identify small molecule antagonists of the estrogen receptor beta (ER-beta) signaling pathway - cell viability counter screen (AID 1259382; active = well fitted cell-killing curve with a large enough effect in the repeat runs; note: nearly all actives have a fitted effect of over 55% in size; note: potency is the fitted concentration of half-maximal effect;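 for activity change, negative = cytotoxicity: HEK293T cells carrying ER-beta-UAS-bla reporter stimulated with estradiol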)
Conditions: ER-beta-UAS-bla HEK293T viability, CellTiter-Glo luminescence, 16 h; series mostly up to 92.4 µM
In short: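 Tox21 10K library tested in qHTS format on ER-beta-bla HEK293T cells stimulated with 1nM E2; 16 hr treatment at 37C. Same-well CellTiter-Glo luminescence served as the cell viability measure.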

Row | Structure (SMILES) | Potency | activity change, negative = cytotoxicity
10 | CC1COc2c(N3CCN(C)CC3)c(F)cc3c(=O)c(C(=O)O)cn1c23 (stereo unspecified) | inactive | –
11 | CCc1ccc(C(c2ccc(CC)cc2)C(Cl)Cl)cc1 | inactive | –
12 | O=C(O)CP(=O)(O)O | inactive | –
13 | CCn1cc(C(=O)O)c(=O)c2cc(F)c(N3CCNC(C)C3)c(F)c21 (stereo unspecified) | inactive | –
14 | c1ccc2c(c1)-c1cccc3c1c-2cc1ccccc13 | inactive | –
15 | NC(N)=Nc1nc(CSCC/C(N)=N/S(N)(=O)=O)cs1 | inactive | –
16 | NCCO | inactive | –
17 | CCCCCCCCCCCCCC[P+](CCCC)(CCCC)CCCC | 19.2 µM (active) and 24.3 µM (active) | –
18 | O=C(O)c1cn(-c2ccc(F)cc2)c2cc(N3CCNCC3)c(F)cc2c1=O | inactive | –
19 | CCCCC/C=C/CC1CC(=O)OC1=O (stereo unspecified) | inactive | –
20 | CCCC(=O)c1ccccc1 | inactive | –
21 | Cc1cc(C2(c3cc(C)c(O)cc3C)OS(=O)(=O)c3ccccc32)c(C)cc1O | inactive | –
22 | O=C(OCc1ccccc1)c1ccc(O)cc1 | inactive | –
23 | CCC(C)(Oc1ccc(C2(c3ccc(OC(C)(CC)C(=O)O)cc3)CCCCC2)cc1)C(=O)O (stereo unspecified) | inactive | –
24 | CCc1cc(C(C)(C)C)c(O)c(C(C)(C)C)c1 | inactive | –
25 | CC(=O)CC(C)=O | inactive | –
26 | NCCCCCC(=O)O | inactive | –
27 | NNCCc1ccccc1 | inactive | –
28 | Nc1nc2ccccc2[nH]1 | inactive | –

Row | Structure (SMILES) | Potency | activity change, negative = cytotoxicity
29 | O=C(Oc1ccccc1)c1ccccc1O | inactive | –
30 | CC(C)(c1ccccc1)c1ccc(Nc2ccc(C(C)(C)c3ccccc3)cc2)cc1 | inactive | –
31 | NC(N)=NC(=O)Cc1c(Cl)cccc1Cl | inactive | –
32 | CC1=CC(=O)c2ccccc2C1=O | 24.3 µM (active) | –
33 | COc1cc(C(=S)N2CCOCC2)ccc1O | inactive | –
34 | CCCNC(C)C(=O)Nc1ccccc1C (stereo unspecified) | inactive | –
35 | CC(=O)O[C@]1(C(C)=O)CC[C@H]2[C@@H]3C[C@H](C)C4=CC(=O)CC[C@]4(C)[C@H]3CC[C@@]21C | inactive | –
36 | NC(Cc1ccc(Cl)cc1)C(=O)O (stereo unspecified) | – | -0.284% [at 0.349 µM] (inactive)
37 | O=C1CC2(CCCC2)CC(=O)N1CCCCN1CCN(c2ncccn2)CC1 | inactive | –
38 | Cc1ccc(-c2cc(C(F)(F)F)nn2-c2ccc(S(N)(=O)=O)cc2)cc1 | 61.1 µM (active) and inactive | –
39 | CC(=O)CC(=O)Nc1ccc2[nH]c(=O)[nH]c2c1 | inactive | –
40 | c1ccc2cc3c(ccc4ccccc43)cc2c1 | inactive | –
41 | Cc1c(O)cccc1C(=O)N[C@@H](CSc1ccccc1)[C@H](O)CN1C[C@H]2CCCC[C@H]2C[C@H]1C(=O)NC(C)(C)C | 16.8 µM (active) and 23.7 µM (active) | –
42 | O=C(O)c1cccc(C(=O)O)c1 | inactive | –
43 | CCN1CCCC1CNC(=O)c1cc(S(=O)(=O)CC)c(N)cc1OC (stereo unspecified) | inactive | –
44 | CCC[C@H](N[C@@H](C)C(=O)N1[C@H](C(=O)O)C[C@@H]2CCCC[C@@H]21)C(=O)OCC | inactive | –
45 | CCCCCCCCCCCCc1ccccc1O | 47.9 µM (active) and 43.3 µM (active) | –
46 | CC(C)(C)NCC(O)c1cc(O)cc(O)c1 (stereo unspecified) | inactive | –

Molecular target: Estrogen receptor (Homo sapiens) (UniProt P03372)
Assay: qHTS assay to identify small molecule agonists of the estrogen receptor alpha (ER-alpha) signaling pathway in the presence of an antagonist (AID 1259383); note: nearly all actives have a fitted effect of over 15% in size; note: potency is the fitted concentration of half-maximal effect
Conditions: VM7Luc4E2 cells, ERE-luciferase, +ICI-182,780, 22 h; series mostly up to 92.4 µM
In short: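 In VM7Luc4E2 cells, 4,000 per well, compounds at 15 concentrations were co-incubated 22hr at 37C with 10.0nM final ICI-182,780. Luminescence from the stably transfected 4×ERE-luciferase reporter was recorded 30min after ONE-Glo addition.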

Sequence of Estrogen receptor (Homo sapiens) (P03372 whole entry, looked up): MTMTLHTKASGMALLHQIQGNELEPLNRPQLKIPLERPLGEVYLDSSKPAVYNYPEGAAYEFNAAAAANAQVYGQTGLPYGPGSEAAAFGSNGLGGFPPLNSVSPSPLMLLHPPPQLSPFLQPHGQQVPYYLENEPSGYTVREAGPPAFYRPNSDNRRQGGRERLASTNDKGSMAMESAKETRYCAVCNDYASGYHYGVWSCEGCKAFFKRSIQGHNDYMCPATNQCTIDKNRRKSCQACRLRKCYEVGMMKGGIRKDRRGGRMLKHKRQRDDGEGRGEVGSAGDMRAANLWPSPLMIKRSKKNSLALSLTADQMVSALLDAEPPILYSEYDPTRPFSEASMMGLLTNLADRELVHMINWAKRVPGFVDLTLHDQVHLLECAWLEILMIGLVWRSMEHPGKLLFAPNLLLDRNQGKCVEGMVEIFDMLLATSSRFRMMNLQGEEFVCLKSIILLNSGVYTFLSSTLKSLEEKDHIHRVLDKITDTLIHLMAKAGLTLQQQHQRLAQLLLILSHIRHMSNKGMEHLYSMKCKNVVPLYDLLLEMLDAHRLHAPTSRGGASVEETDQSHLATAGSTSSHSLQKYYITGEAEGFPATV

Row | Structure (SMILES) | Potency
47 | CCc1ccc(C(c2ccc(CC)cc2)C(Cl)Cl)cc1 | inactive
48 | O=C(O)CP(=O)(O)O | inactive
49 | CCn1cc(C(=O)O)c(=O)c2cc(F)c(N3CCNC(C)C3)c(F)c21 (stereo unspecified) | inactive
50 | c1ccc2c(c1)-c1cccc3c1c-2cc1ccccc13 | inactive
51 | NC(N)=Nc1nc(CSCC/C(N)=N/S(N)(=O)=O)cs1 | inactive
52 | NCCO | inactive
53 | CCCCCCCCCCCCCC[P+](CCCC)(CCCC)CCCC | inactive
54 | CCCCC/C=C/CC1CC(=O)OC1=O (stereo unspecified) | inactive
55 | Cc1cc(C2(c3cc(C)c(O)cc3C)OS(=O)(=O)c3ccccc32)c(C)cc1O | 43.3 µM (active) and inactive
56 | O=C(OCc1ccccc1)c1ccc(O)cc1 | 30.6 µM (active) and 29.8 µM (active)
57 | CCC(C)(Oc1ccc(C2(c3ccc(OC(C)(CC)C(=O)O)cc3)CCCCC2)cc1)C(=O)O (stereo unspecified) | inactive
58 | CC(=O)CC(C)=O | inactive
59 | NCCCCCC(=O)O | inactive
60 | Nc1nc2ccccc2[nH]1 | inactive
61 | O=C(Oc1ccccc1)c1ccccc1O | inactive
62 | CC(C)(c1ccccc1)c1ccc(Nc2ccc(C(C)(C)c3ccccc3)cc2)cc1 | inactive
63 | CC1=CC(=O)c2ccccc2C1=O | inactive
64 | COc1cc(C(=S)N2CCOCC2)ccc1O | inactive
65 | CCCNC(C)C(=O)Nc1ccccc1C (stereo unspecified) | inactive
66 | CC(=O)O[C@]1(C(C)=O)CC[C@H]2[C@@H]3C[C@H](C)C4=CC(=O)CC[C@]4(C)[C@H]3CC[C@@]21C | inactive
67 | Cc1ccc(-c2cc(C(F)(F)F)nn2-c2ccc(S(N)(=O)=O)cc2)cc1 | inactive
68 | CC(=O)CC(=O)Nc1ccc2[nH]c(=O)[nH]c2c1 | inactive
69 | O=C(O)c1cccc(C(=O)O)c1 | inactive
70 | CCN1CCCC1CNC(=O)c1cc(S(=O)(=O)CC)c(N)cc1OC (stereo unspecified) | inactive
71 | CCC[C@H](N[C@@H](C)C(=O)N1[C@H](C(=O)O)C[C@@H]2CCCC[C@@H]21)C(=O)OCC | inactive
